The record followed here is PubChem BioAssay (NCI).

About 83,000 compounds went through this panel and 20% of them were active in at least one assay; those are over-represented in the sample as a whole.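 Assay: single dose, 48 h. Readout: percent growth (0 = no net growth; negative = cell death). Active: <10.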 Unmarked numbers belong to inactive results. Calls of active or inactive are those of the source.

The test system of this assay is SNB-75 CNS. Put plainly: NCI-60 one-dose screen, 48 h (100 = growth as untreated, 0 = no growth, -100 = all killed). The settings on record: 10 µM unless noted.
In the case of `COC(=O)[C@@H](C)C[C@H](Cc1ccccc1)NC(=O)c1nc([C@@H](C[C@H](C(C)C)N(C)C(=O)[C@@H](NC(=O)[C@H]2CCCN2C)C(C)C)OC(C)=O)sc1C`, the growth was 51.2%. With `CCCCCSC1C2C(=O)C(Br)=CC13CCNc1c(O)c4c5c(c13)=[N+]2CCC=5C=N4` (configuration not stated) the figure was -88.8% (active). Consider `CC1=C(CCCOC(=O)CN)C2=C(C)C3(CC3)[C@@](C)(O)C(=O)C2=C1`, for which the growth is 97%. Regarding `COC(=O)CC[C@H](Cc1ccccc1)NC(=O)c1csc([C@@H](C[C@H](C(C)C)N(C)C(=O)[C@@H](NC(=O)[C@H]2CCCCN2C)C(C)C)OC(C)=O)n1`, the growth was 34.3%. On to `COC(=O)CC12CC(NC(=O)c3csc([C@@H](C[C@H](C(C)C)N(C)C(=O)[C@@H](NC(=O)[C@H]4CCCCN4C)C(C)C)OC(C)=O)n3)(C1)C2`, for which the growth is 59%.

In the case of `O=C1CNC(c2ccccc2)c2cc(Cl)ccc2N1` (configuration not stated), the growth was 85.6%. For `CC1(C)N=C(N)N=C(N)N1c1cccc(CCCCc2ccc(Cl)c(S(=O)(=O)F)c2)c1`, the growth was 62.2%. With `CC(=O)O[C@H](C[C@H](C(C)C)N(C)C(=O)[C@@H](NC(=O)[C@H]1CCCCN1C)C(C)C)c1nc(C(=O)N[C@@H](Cc2ccccc2)C[C@H](C)C(=O)O)c(C(C)C)s1` the figure was 22.6%; with `COC(=O)[C@@H](C)C[C@H](Cc1ccccc1)NC(=O)c1csc(CC[C@H](C(C)C)N(C)C(=O)[C@@H](NC(=O)[C@H]2CCCCN2C)C(C)C)n1`, 42.6%.

`CCOP(=O)(NC[C@H]1O[C@](O)(CO)[C@@H](O)[C@@H]1O)OCC`: the growth was 80.2%. Take `COc1cc([C@@H]2c3cc4c(cc3[C@H](OC(C)=O)[C@H]3COC(=O)[C@H]23)OCO4)cc(OC)c1OC`: the growth is 41.4%.

In the case of `COC(=O)[C@@H](C)C[C@H](Cc1cn(C)c2ccccc12)NC(=O)c1csc([C@@H](C[C@H](C(C)C)N(C)C(=O)[C@@H](NC(=O)[C@H]2CCCCN2C)C(C)C)OC(C)=O)n1`, the growth is 59%.

For `CCOC(=O)[C@@H](C)C[C@H](Cc1ccccc1)NC(=O)c1csc([C@@H](C[C@H](C(C)C)N(C)C(=O)[C@@H](NC(=O)[C@H]2CCCCN2C)C(C)(C)C)OC(C)=O)n1`, the growth was 11.9%. With `CC1=C(CCCNS(C)(=O)=O)C2=C(C)C3(CC3)[C@@](C)(O)C(=O)C2=C1` the figure was -60.6% (active); with `COC(=O)[C@@H](C)C[C@H](Cc1ccccc1)NC(=O)c1cccc([C@@H](C[C@H](C(C)C)N(C)C(=O)[C@@H](NC(=O)[C@H]2CCCCN2C)C(C)C)OC(C)=O)n1`, 26.5%. Regarding `CNC(=O)Oc1ccc(C(C)(C)C)cc1OC(=O)NC`, the growth is 91%. With `CC1(C)C(C(=O)c2cn(CCCCF)c3ccccc23)C1(C)C` the figure was 96%; with `CC(=O)O[C@H](C[C@H](C(C)C)N(C)C(=O)[C@@H](NC(=O)[C@H]1CCCCN1C)C(C)C)c1nc(C(=O)NC2CCC(C(=O)O)CC2)cs1` (some centres not stated), -1.9% (active). Take `CCCC[C@H](NC(=O)[C@H]1CCCN1C)C(=O)N(C)[C@H](C[C@@H](OC(C)=O)c1nc(C(=O)N[C@@H](Cc2ccccc2)C[C@H](C)C(=O)OCC)cs1)C(C)C`: the growth was 51.5%.

Take `CCOC(=O)[C@@H](C)C[C@H](Cc1ccccc1)NC(=O)c1csc([C@@H](C[C@H](C(C)C)N(C)C(=O)CNC(=O)[C@H]2CCCCN2C)OC(C)=O)n1`: the growth is -13.4% (active). In the case of `COc1ccc([As]=[As]c2ccc(OC)c(NCS(=O)(=O)O)c2)cc1NCS(=O)(=O)O` (configuration not stated), the growth was 36.9%.

`CC1=C(CCCOC(=O)[C@H](N)CC(C)C)C2=C(C)C3(CC3)[C@@](C)(O)C(=O)C2=C1`: the growth was -7.8% (active).

As to `O=[N+]([O-])c1cc(I)cc([N+](=O)[O-])c1`, the growth was 93.2%.

Consider `CC(=O)OC[C@]1(C)C=C2C(=O)[C@](C)(O)C3(CC3)C(C)=C2[C@H]1OC(=O)N(C)CCN(C)C(=O)OC(C)(C)C`, for which the growth was -15.1% (active).

Turning to `CC[C@H](C)[C@H](NC(=O)[C@H]1CCCCN1C)C(=O)N(C)[C@H](CCc1nc(C(=O)N[C@@H](Cc2ccccc2)C[C@H](C)C(=O)OC)cs1)C(C)C`, the growth is 56.3%.

As for `COc1ccc(Nc2ccc([N+](=O)[O-])cc2[N+](=O)[O-])cc1CN(CCCl)CCCl`, the growth is 33.7%. For the compound `COC(=O)CCc1c[nH]c2ccc(N(CCCl)CCCl)cc12`, the growth is 49%. With `Nc1c(F)cc(-c2nc3cc(F)ccc3[se]2)cc1F` the figure was 92.2%. In the case of `COC(=O)[C@@]1(C)CC[C@]2(C)CC[C@]3(C)C4=CC=C5C(=CC(=O)C(O)=C5C)[C@]4(C)CC[C@@]3(C)[C@@H]2C1`, the growth was -78.9% (active). With `COC(=O)[C@@H](C)C[C@H](Cc1ccccc1)NC(=O)c1nc([C@@H](C[C@H](C(C)C)N(C)C(=O)[C@@H](NC(=O)[C@H]2CCCCN2C)C(C)C)OC(C)=O)sc1C` the figure was 12.7%; with `CC(=O)O[C@H](C[C@H](C(C)C)N(C)C(=O)[C@@H](NC(=O)[C@H]1CCCN1C)C(C)C)c1nc(C(=O)N[C@@H](Cc2ccccc2)C[C@H](C)C(=O)O)c(C)s1`, 50.5%; with `CCOC(=O)[C@@H](C)C[C@H](Cc1ccccc1)NC(=O)c1csc([C@@H](C[C@H](C(C)C)N(C)C(=O)[C@H](CCC(C)C)NC(=O)[C@H]2CCCCN2C)OC(C)=O)n1`, 37.6%. With `COC(=O)C12CC(NC(=O)c3csc([C@@H](C[C@H](C(C)C)N(C)C(=O)[C@@H](NC(=O)[C@H]4CCCCN4C)C(C)C)OC(C)=O)n3)(C1)C2` the figure was 47%; with `Clc1ccc2nnnn2n1`, 80.3%; with `CC[C@H](C)[C@H](NC(=O)[C@H]1CCCCN1C)C(=O)N(C)[C@H](C[C@@H](O)c1nc(C(=O)N[C@@H](Cc2ccccc2)C[C@H](C)C(=O)O)cs1)C(C)C`, 59.7%.

On to `N#C[S-].[Au+].c1ccc(CN2[CH-]N(Cc3ccccc3)C(c3ccccc3)=C2c2ccccc2)cc1`, for which the growth is 43.6%.

Take `CCCCCCCCCCCCNC(c1ccccc1)C(O)c1ccccc1` (configuration not stated): the growth was 106%.
